This passage reports growth inhibition results from PubChem BioAssay (NCI).

Molecules are shown by their SMILES. This is part of a sample that, as a whole, favours compounds with a hit. Of some 79,000 tested, about 15% had one in any assay. Unmarked numbers belong to inactive results. The source made the active and inactive calls. No stated cut-off is given here; in the data, active means growth inhibition above about 70%; inactive means the rest.

A short description of test [1]: NCI Yeast Anticancer Drug Screen. Data for the rad50 strain (AID 155).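 Further: 0% = growth of vehicle-only cultures of the same strain.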 As to conditions: S. cerevisiae rad50 strain growth inhibition; at 50.0 µM; active compounds read high. The procedure, abridged: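 Genetically altered yeast (DNA repair pathway); compound treatment; growth inhibition vs vehicle ctrl.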
Test [2] is described as follows: NCI Yeast Anticancer Drug Screen. Data for the mec2-1 strain (AID 157). The conditions noted are these: S. cerevisiae mec2-1 strain, at 50.0 µM, active compounds read high. In short, it runs like this:
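Compounds were applied to mec2-1 yeast cells. Their growth was then compared with that of vehicle-treated cultures to give growth inhibition.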

Test [3] can be described thus: NCI Yeast Anticancer Drug Screen. Data for the sgs1 mgt1 strain (AID 161).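 Further: 0% = growth of cultures given vehicle only.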 The conditions noted are these: S. cerevisiae sgs1 mgt1 strain, at 50.0 µM, active compounds read high. In short, it runs like this:
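Compounds are added to genetically altered yeast, and growth is compared with cultures given vehicle alone to give percent inhibition.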

The nature of test [4]: NCI Yeast Anticancer Drug Screen. Data for the cln2 rad14 strain (AID 165).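 Further: 0% = growth equal to vehicle treated cultures.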 The conditions noted are these: S. cerevisiae cln2 rad14 strain, at 50.0 µM, active compounds read high. In short, it runs like this: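 Strain: cln2 rad14 yeast, altered in cell cycle control and DNA damage repair. Read-out: growth inhibition vs vehicle.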
Test [5] in a line: NCI Yeast Anticancer Drug Screen. Data for the bub3 strain (AID 167). The conditions noted are these: S. cerevisiae bub3 mutant strain, at 50.0 µM, active compounds read high. In short, it runs like this: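 Yeast carrying a defined mutation is treated with each compound, and growth is compared with that of vehicle-exposed cells to give inhibition.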
A short description of test [6]: NCI Yeast Anticancer Drug Screen. Data for the mlh1 rad18 strain (AID 175). As to conditions: S. cerevisiae mlh1 rad18 strain growth inhibition; at 50.0 µM; active compounds read high. The procedure, abridged:
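A repair-deficient yeast strain is exposed to test compound, and growth is scored relative to vehicle-treated controls.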

Regarding `O=C(NCCc1ccc([N+](=O)[O-])cc1)c1ccc(S(=O)(=O)F)cc1`, the growth inhibition in test [1] was 1.9%; in test [2] it was 12.7%; in test [3], 6.5%; in test [4], 3%; in test [5], 19.4%; in test [6], 8.05%.

`C[N+](C)=c1nc(N2CCc3ccccc3C2)ss1`: the growth inhibition is 27% in test [1]; 37% in test [2]; 26.4% in test [3]; -19.4% in test [4]; 12.1% in test [5]; 47.7% in test [6].

Take `CC[CH2][Sn]([CH2]CC)[CH2]CC.CC[CH2][Sn]([CH2]CC)[CH2]CC`: the growth inhibition in test [1] was 99.2% (active); in test [2] it was 99.5% (active); in test [3], 99.5% (active); in test [4], 99.5% (active); in test [5] it was 98.6% (active); in test [6], 99.4% (active).

With `CC(N)CCc1ccccc1` (stereo not given), the growth inhibition was 2.7% in test [1]; -19.9% in test [2]; -1.15% in test [3]; 24.7% in test [4]; 3.6% in test [5]; 12.4% in test [6].

As to `O=[N+]([O-])c1cccc2cccc([N+](=O)[O-])c12`, the growth inhibition was -7.45% in test [1]; -28.1% in test [2]; -10.3% in test [3]; -86.7% in test [4]; -35% in test [5]; 11.3% in test [6].

As to `CC(=O)CC(C)=O.[In]`, the growth inhibition in test [1] is 23.8%; in test [2] it was 42.6%; in test [3], 34.5%; in test [4], 29.4%; in test [5], 27.6%; in test [6], 2.65%.

In the case of `[N-]=[N+]=C1CNC(=O)NC1=O`, the growth inhibition in test [1] is 9.9%; in test [2], -19.6%; in test [3] it was -10.6%; in test [4], 0.05%; in test [5], -0.15%; in test [6] it was 1.05%.

On to `O=C1NC(=O)C(F)C(O)N1` (stereo not given), for which the growth inhibition is -22.8% in test [1]; -17.8% in test [2]; -6.15% in test [3]; -14.8% in test [4]; 16.1% in test [5]; -8.2% in test [6].

Turning to `Cc1c(O)c(O)c(C)c(CCN)c1O`, the growth inhibition in test [1] was 15.4%; in test [2], 19.8%; in test [3], 22.1%; in test [4], -26.8%; in test [5], 25.1%; in test [6], 27.9%.

In the case of `Nc1cccc2scnc12` (tested in a mixture with another compound), the growth inhibition is -13.9% in test [1]; 3.8% in test [2]; 29.7% in test [3]; -7.85% in test [4]; -10.3% in test [5]; 19.1% in test [6].

With `COc1ccc(C[As+](c2ccccc2)(c2ccccc2)c2ccccc2)cc1`, the growth inhibition in test [1] is 97.8% (active); in test [2], 98.3% (active); in test [3], 97.4% (active); in test [4], 97% (active); in test [5] it was 93% (active); in test [6], 97.2% (active).

`CN1CC(C(=O)NO)C=C2c3cccc4[nH]cc(c34)CC21` (stereo not given): the growth inhibition in test [1] is 8.8%; in test [2], 42.5%; in test [3], 23.5%; in test [4] it was -3.7%; in test [5], 41.5%; in test [6], 14.4%.

As to `COP(=O)(O)NC(C)=O`, the growth inhibition in test [1] was 13.7%; in test [2], -23.9%; in test [3], 8.85%; in test [4] it was -64.5%; in test [5], 9.45%; in test [6], -8.4%.

On to `Cc1ccc(NC2=NCCS2)cc1Cl`, for which the growth inhibition in test [1] is 3.05%; in test [2], 7.15%; in test [3], 12.1%; in test [4] it was 10.8%; in test [5], 10.2%; in test [6], 16.1%.

As to `N#CC(c1ccccc1)N1CCCN(C(C#N)c2ccccc2)C1c1ccc(N(CCCl)CCCl)cc1` (stereo not given), the growth inhibition is 11.1% in test [1]; -1.5% in test [2]; 2.25% in test [3]; -17.3% in test [4]; -0.9% in test [5]; 9.65% in test [6].

For `COP(=O)(OC)C(N)CCSC` (stereo not given), the growth inhibition in test [1] was -25.1%; in test [2] it was -65.7%; in test [3] it was -61.8%; in test [4] it was 23.7%; in test [5], 17.1%; in test [6], -2.1%.

Consider `CCOC(=O)N=C=O`, for which the growth inhibition is -17.8% in test [1]; 4.7% in test [2]; -15.7% in test [3]; 11.9% in test [4]; -3.1% in test [5]; -1.85% in test [6].

Take `O=C([O-])C[SH2+].[Co+3].[NH-]CC[NH-].[NH-]CC[NH-].[O-][Cl+3]([O-])([O-])O`: the growth inhibition in test [1] is 7.4%; in test [2], 20.1%; in test [3] it was 14.3%; in test [4], -16.6%; in test [5], 17.4%; in test [6], 20.4%.

Consider `COc1ccc2c(c1OC)CC(N)C2O` (stereo not given), for which the growth inhibition in test [1] is 9%; in test [2] it was 3.55%; in test [3], 7.8%; in test [4], 4.3%; in test [5], 15.2%; in test [6], 3.25%.

Consider `COC(C(=O)O)(c1ccccc1)c1ccccc1`, for which the growth inhibition in test [1] is -24.8%; in test [2], -18.9%; in test [3], 1.05%; in test [4], -33.9%; in test [5], -9.2%; in test [6], -0.35%.
